Compound activity deposited in PubChem by NMMLSC.
Hits are enriched below; roughly 1.2% of the tested compounds scored in any of these assays.
Avidin fluor = compound fluoresces at 488/530 nm on avidin beads | compound fluorescence 488/530 nm, flow cytometry; active compounds read high | fluorescence (KMESF) at 10 µM | 220,000 compounds, 0.38% hits | AID 1775; in the data active means fluorescence above about 47
RGS8-Gao = human RGS8-Galphao interaction regulation. P09471. multiplexed bead flow cytometry, RGS8-Galphao binding; actives lie on both sides. response (percent of control binding), % at 10 µM. 220,000 compounds, 0.34% hits. AID 1423; in the data active means response below about 60% or above about 140%; inactive means in between;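 further: Galphao activated as the GDP aluminium fluoride complex binding bead-coupled RGS8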
Target sequence (P09471 whole entry, looked up): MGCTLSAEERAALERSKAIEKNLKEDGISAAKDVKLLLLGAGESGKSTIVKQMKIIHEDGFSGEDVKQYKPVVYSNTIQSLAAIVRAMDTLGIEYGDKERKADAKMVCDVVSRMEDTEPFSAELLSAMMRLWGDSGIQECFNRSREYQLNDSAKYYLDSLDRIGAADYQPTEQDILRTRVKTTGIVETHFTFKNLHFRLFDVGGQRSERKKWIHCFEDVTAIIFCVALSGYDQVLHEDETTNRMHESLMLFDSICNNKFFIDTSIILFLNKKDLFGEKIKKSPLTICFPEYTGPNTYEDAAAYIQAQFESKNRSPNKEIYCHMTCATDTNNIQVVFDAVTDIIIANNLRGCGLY
GSH fluor = GSH bead compound fluorescence profile; GSH beads flow cytometry, compound fluorescence 488/530 nm; active compounds read high; fluorescence (KMESF) at 10 µM; 190,000 compounds, 0.25% hits; AID 1776; in the data active means fluorescence above about 89;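 further: glutathione beads carrying GST-tagged Bcl family fusion proteins plus one bare bead set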
RGS7-Gao = human RGS7-Galphao interaction regulation | P09471 | Multiplexed bead flow cytometry, RGS7-Galphao binding; actives lie on both sides | binding response (% of control), % at 10 µM | 220,000 compounds, 0.35% hits | AID 1439; in the data active means binding response below about 49% or above about 150%; inconclusive means no clear call, values can overlap the other calls; inactive means in between;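 further: fluorescent Galphao held in activated GDP-AlF4 state binding bead-coupled RGS7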
RGS16-Gao = modulates binding between human RGS16 and Galphao; O15492+P09471; bead-based flow cytometry RGS16-Galphao binding, fluorescence; actives lie on both sides; binding response (% of control), % at 10 µM; 220,000 compounds, 0.38% hits; AID 1441;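 further: Galphao activated by GDP with aluminum fluoride before binding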
RGS4-Gao reg = human RGS4-Galphao interaction regulation; Multiplexed bead flow cytometry, RGS4-Galphao binding; actives lie on both sides; binding response (% of control), % at 10 µM; 220,000 compounds, 0.33% hits; AID 1415; in the data active means binding response below about 49% or above about 150%; inactive means in between;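 further: fluorescent Galphao activated with aluminum fluoride binding bead-coupled RGS4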
RGS4-Gao HTS = RGS4-Galphao interaction regulator (human) | RGS4–Galpha-o binding response, % at 10 µM | shares compounds with RGS16-Gao | 1,600 compounds, 99% hits | multiplexed bead flow cytometry, RGS–Galpha-o binding;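 further: fluorescently labeled Galpha-o bound to GDP with aluminium fluoride binding biotinylated RGS beads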
Biotin-avidin = biotin-avidin bead binding disruption counter-screen. shares compounds with RGS16-Gao. 1,700 tested, under 10 active. inhibition, % at 10 µM. AID 1783. streptavidin beads, fluorescein-biotin binding, flow cytometry;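 active means inhibition above 50%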;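 further: median green fluorescence of gated singlet beads compared with DMSO control wells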
RGS8-Gao single = RGS8-Galphao interaction regulation, single point confirmation. shares compounds with RGS16-Gao. bead-based flow cytometry RGS8-Galphao binding, fluorescence; actives lie on both sides. binding response (% of control), % at 10 µM. 1,700 compounds, 3% hits. AID 1836; in the data active means binding response below about 72% or above about 130%; inactive means in between;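 further: Galphao activated as GDP AlF4 complex before binding bead RGS8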
RGS7-Gao confirm = confirmation of regulators of human RGS7-Galphao interaction | 1,700 compounds, 7.8% hits | shares compounds with RGS16-Gao | AID 1837 | bead-based flow cytometry RGS7-Galphao binding; actives lie on both sides | response (percent of control binding), % at 10 µM; in the data active means response below about 75% or above about 130%; inactive means in between;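 further: fluorescent Galphao activated with GDP and aluminum fluoride binding bead-coupled RGS7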
RGS16-Gao single = RGS16-Galphao interaction regulation, single point confirmation; shares compounds with RGS16-Gao; bead-based flow cytometry, RGS16-Galphao binding; actives lie on both sides; response (% of control binding), % at 10 µM; 1,700 compounds, 4% hits; AID 1838; in the data active means response below about 74% or above about 130%; inactive means in between;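 further: Galphao activated as the GDP aluminium fluoride complex binding bead-coupled RGS16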
RGS4-Gao single = confirmation of regulators of human RGS4-Galphao interaction | shares compounds with RGS16-Gao | RGS4-Galphao binding, multiplexed bead flow cytometry; actives lie on both sides | binding response (% of control), % at 10 µM | 1,700 compounds, 4% hits; in the data active means binding response below about 74% or above about 130%; inactive means in between
RGS19-Gao conf = RGS19-Galphao interaction regulation, single point confirmation; shares compounds with RGS16-Gao; bead-based flow cytometry RGS19-Galphao binding; actives lie on both sides; response (percent of control binding), % at 10 µM; 1,700 compounds, 5% hits; AID 1841; in the data active means response below about 50% or above about 160%; inactive means in between
Large screens that a line does not name were inactive (follow-up assays come after a bar, where shown); [ ] = remark or other dose. Unless noted, how the calls were made is not given here.

Cc1cc(C)cc(C(=O)OCC(=O)NCc2cccs2)c1	RGS16-Gao 176[activator] | RGS4-Gao HTS 110 | Biotin-avidin inactive | RGS8-Gao single inactive | RGS7-Gao confirm inactive | RGS16-Gao single inactive | RGS4-Gao single inactive | RGS19-Gao conf inactive
O=C(COC(=O)c1ccc2[nH]c3c(c2c1)CCCC3)Nc1ccc(Cl)cc1Cl	RGS16-Gao 182[activator] | RGS4-Gao HTS 107 | Biotin-avidin inactive | RGS8-Gao single inactive | RGS7-Gao confirm inactive | RGS16-Gao single inactive | RGS4-Gao single inactive | RGS19-Gao conf inactive
O=C(CNc1ccccc1C(=O)O)c1ccccc1	RGS7-Gao inconclusive (no result: GSH fluor)
S=c1[nH]nc(-c2ccccn2)n1/N=C/c1cccc2ccccc12	none
Cc1ccc(-c2nc(-c3ccccc3)no2)cc1	none
Cc1cc([N+](=O)[O-])nn1CCCC(=O)Nc1c(C)n(C)n(-c2ccccc2)c1=O	none
NS(=O)(=O)c1ccc(CNC(=O)/C=C/c2ccco2)cc1	RGS7-Gao inconclusive (no result: GSH fluor) | Biotin-avidin inactive | RGS8-Gao single inactive | RGS7-Gao confirm inactive | RGS16-Gao single inactive | RGS4-Gao single inactive | RGS19-Gao conf inactive
COc1ccccc1C(O)P(=O)(OC(C)C)c1ccc(N(C)C)cc1 (configuration not stated)	none
Cc1cc(C)n(-c2ccc(C(=O)N3CC(C)OC(C)C3)cc2)n1 (configuration not stated)	none
Cc1cc(C(=O)OCC(=O)Nc2cccnc2Cl)c2ccccc2n1	none
CC(Sc1cnccn1)C(=O)O (configuration not stated)	none
S=C(Nc1ccc2nc(-c3ccccn3)c(-c3ccccn3)nc2c1)N1CCCCC1	none
CC1CN/C(=C\C(=O)c2ccccc2)C(=O)N1 (configuration not stated)	RGS8-Gao 56, RGS7-Gao 44, RGS4-Gao reg 49 | Biotin-avidin inactive | RGS8-Gao single inactive | RGS7-Gao confirm inactive | RGS16-Gao single inactive | RGS4-Gao single inactive | RGS19-Gao conf inactive
Cc1ccc(S(=O)(=O)N2CCC(C(=O)N3CCC[C@H]3C(=O)NC3CCS(=O)(=O)C3)CC2)cc1 (some centres not stated)	RGS16-Gao -65 | RGS4-Gao HTS 85 | Biotin-avidin inactive | RGS8-Gao single inactive | RGS7-Gao confirm inactive | RGS16-Gao single inactive | RGS4-Gao single inactive | RGS19-Gao conf inactive
CC1CCc2c(sc(NC(=O)COC(=O)c3ccccc3NCc3ccco3)c2C#N)C1 (configuration not stated)	RGS8-Gao 4.6, RGS7-Gao -2.0, RGS4-Gao reg -5.5 | Biotin-avidin inactive | RGS8-Gao single inactive | RGS7-Gao confirm inactive | RGS16-Gao single inactive | RGS4-Gao single inactive | RGS19-Gao conf inactive
CC(C)OCC(O)CS(=O)(=O)Cc1ccccc1 (configuration not stated)	RGS16-Gao -90 | RGS4-Gao HTS 68 | Biotin-avidin inactive | RGS8-Gao single inactive | RGS7-Gao confirm inactive | RGS16-Gao single inactive | RGS4-Gao single inactive | RGS19-Gao conf inactive
CC(OC(=O)c1ccccc1NS(=O)(=O)c1cccc(N)c1)C(=O)N(C)Cc1ccccc1 (configuration not stated)	RGS16-Gao 12 | RGS4-Gao HTS 91 | Biotin-avidin inactive | RGS8-Gao single inactive | RGS7-Gao confirm inactive | RGS16-Gao single inactive | RGS4-Gao single inactive | RGS19-Gao conf inactive
O=C(NCc1ccco1)C(=O)NCC1OCCN1C(=O)c1ccc(Cl)cc1 (configuration not stated)	RGS7-Gao inconclusive (no result: GSH fluor)
